Tg IFNy HTS = T. gondii growth inhibition under IFN-gamma | Toxoplasma gondii growth in IFN-gamma-treated host cells; active compounds read low | activity change, negative = inhibition, % (concentration not given with the values) | 3.8% of 69,000 active | AID 1259416; in the data active means activity change below about -70%, passing the limit was not always enough;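 further: host cells are HeLa cells infected with Toxoplasma gondii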
Numbers without * were called inactive; i = inactive; ! = not active in a repeat. Shown is part of a subset that was picked to be rich in hits.

SMILES | Tg IFNy HTS
COc1ccc(-c2nc(Cn3c(C)cc(C)c(-c4nc(-c5ccccc5)no4)c3=O)c(C)o2)cc1 | -86*
COCCCNC(=S)Nc1cccc2ccccc12 | -50
CC(C)CNC(=O)c1nc2c(s1)CCN(C(=O)NCc1ccccc1)CC2 | -84*
COc1ccccc1C(=O)Nc1cccc(NC(=O)c2c(Cl)cnn2C)c1 | -85*
CCOC(=O)c1nc(NCc2cccs2)c2ccccc2n1 | 42
CCS(=O)(=O)NCCc1csc(-c2ccc(Cl)cc2)n1 | 18
C=CCn1c2ccccc2n2c(C(=O)CC)c(-c3ccccc3)nc12 | -98*
c1ccc(OCC2CCN(Cc3cc4ccccc4o3)CC2)nc1 | -4
COc1ccc(C(=O)NC2CCCc3c2cnn3Cc2ccccc2Cl)cc1 (centres undefined) | -80*
Cc1nc(CCNc2nc(-c3cccnc3)nc3c2CCNC3)sc1C | 136
CCc1cc(-c2ccc3c(c2)OCCO3)ccc1NC(C)=O | 136
Cc1ncsc1C(=O)N1CCCC1c1nnc2n1CCN(C(=O)OC(C)(C)C)C2 (centres undefined) | 4
Cc1cc(C)c2c(n1)sc1c3ccccc3c(N)nc12 | -102*
Cc1nc(CNS(=O)(=O)Cc2cccc(Cl)c2)no1 | 10
CN(C)CCCN(Cc1ccccn1)Cc1cn[nH]c1C(C)(C)C | -11
Cc1ccc(CNCC2Cn3nncc3CO2)o1 (centres undefined) | 29
COc1ccc(C(=O)NCCc2sc(-c3ccc(OC)cc3)nc2C)cc1 | i
OCCn1cc(-c2ccnc(N3CCCC3)n2)c(C2CCCN(CC3CC=CCC3)C2)n1 (centres undefined) | 5
Cc1ccc(C(NC(=O)CCn2c(C)cc(C)nc2=O)c2cccnc2)cc1 (centres undefined) | -4
COc1ccc2[nH]cc(CCNC(=O)c3sc4ncnc(N(C)C5CCCCC5)c4c3C)c2c1 | -2
Cc1ccc(N2CC[C@H]3CN(C(=O)c4ccc(O)cc4)C[C@@H]3C2)nn1 | -40
Cc1cnc2c(C(=O)N(C)Cc3cn[nH]c3-c3ccccc3)cnn2c1 | -4
O=C(/C=C/c1ccc2c(c1)OCO2)N1CCCCC1 | 95
O=c1c(C(c2cccnc2)c2c(O)nc3n(c2=O)CCS3)c(O)nc2n1CCS2 | 13
CC(C)Nc1ncnc2c1CCN(C(=O)NCc1cccc(F)c1)CC2 | -2
SMILES | Tg IFNy HTS
CN1C(=O)c2cc(NC(=O)c3cccc(F)c3)ccc2OC[C@@H]2O[C@H](CC(=O)NCC3CCCCC3)CC[C@@H]21 | -23
COc1cc(OC)cc(C(=O)N2CCC3(CC2)NC(=O)c2cc(Cl)ccc2N3C)c1 | -16
CN(C)CC(=O)N1CCN(c2ccc3ccc(C(=O)NC4CCCC4)cn23)CC1 | -58
COc1cc2c(cc1CCNS(=O)(=O)c1c(C)nn(C)c1Cl)CCC2 | 58
Cc1c(-c2ccccc2)n(CC(O)CN)c2ccccc12 (centres undefined) | -48
CCc1cn[nH]c1C1CCN(C(=O)c2cc(C)n3nc(C)cc3n2)CC1 | 2
COc1ccc(NC(=O)C(=O)NCCc2csc(-c3ccc(F)cc3)n2)cc1OC | 52
CCOC(=O)c1cc(C)nc2c1c(=O)n(Cc1nc(-c3ccc(OC(C)C)cc3)oc1C)c(=O)n2C | -81*
CCN(Cc1nc(COC)no1)C(=O)c1cnn2ccccc12 | 0
C[C@H](CO)N1C[C@H](C)[C@H](CN(C)Cc2ccc(Cl)c(Cl)c2)Oc2c(NS(=O)(=O)c3ccc(F)cc3)cccc2C1=O | -85*
Cc1ccc(S(=O)(=O)Nc2c(Cl)c(Cl)nc(C#N)c2Cl)cc1 | -93*
CC(c1ccccn1)N(C)Cc1nc2ccccc2n1C(C)C (centres undefined) | -20
CS(=O)(=O)N1CCc2sc(C(=O)Nc3ccccc3F)cc21 | -19
CCCCCCCCCc1nc2c(=O)n(C)c3ccccc3c2o1 | 5
CCCCN(C)C(=O)c1ncn2c(C3CCN(C(C)=O)CC3)ccnc12 | -4
Cc1ccc(C(=O)NC(=S)NCCCN2CCOCC2)cc1 | -2
CCc1cccc(NC(=O)Cn2ncc3c(N4CCN(c5ccccn5)CC4)ncnc32)c1 | -62
CN1CCC2(CCN(Cc3ccc(-n4cncn4)cc3)CC2)C1 | -26
Cc1oc(-c2ccccc2)nc1Cc1noc(Cc2c[nH]c3ccccc23)n1 | 6
Cc1cnn(Cc2nc(-c3ccc(NC(=O)c4sccc4C)cc3)oc2C)c1 | -51
OCCOCCN1CCN(C2=Nc3ccccc3Sc3ccccc32)CC1 | -4
CCOc1ccc(C(=O)Nc2ccc(N3CCN(C(C)=O)CC3)cc2)cc1[N+](=O)[O-] | -13
Nc1nnc(-c2cccc(Cl)c2Cl)c(N)n1 | 2
O=C(CCn1c(=O)sc2ccccc21)Nc1ccc(S(=O)(=O)N2CCCCC2)cc1 | -88*
OC1(c2ccc(Cl)c(C(F)(F)F)c2)CCN(CCCC(c2ccc(F)cc2)c2ccc(F)cc2)CC1 | -85*!
SMILES | Tg IFNy HTS
Cn1c(=O)c2c(nc(SCCN3CCCCC3)n2C)n(C)c1=O | -5
CCOC(=O)c1nc(NCCc2ccc(C)cc2)c2ccccc2n1 | -73*
Cc1nc(-c2ccc(Cl)cc2)cs1 | -1
CCc1ccc(S(=O)(=O)N2CCC3(CC2)c2cccn2-c2ccc(C)cc2N3CC)cc1 | -65
CCCN(CCC)S(=O)(=O)c1ccc(NC(=O)c2ccc3c(c2)OCO3)cc1 | -65
N#CCCN(Cc1cccs1)S(=O)(=O)c1ccc2c(c1)CCO2 | -91*
CCC/C=C/c1ccc2nc[nH]c(=O)c2c1 | 32
CCCCc1cn(CC2CCCN(C(=O)c3n[nH]c4c3CCCC4)C2)nn1 (centres undefined) | 3
COc1ccc(N(Cc2nc(-c3ccccc3)oc2C)S(=O)(=O)c2ccc(OC)cc2)cc1 | -50
COCCN1CCc2nc(-c3cnn(C)c3)nc(NC3CC3)c2C1 | 78
Cc1cccc(NC(=O)c2c(O)c3ccccc3[nH]c2=O)n1 | 456
CCN1c2cc(C)ccc2-n2cccc2C12CCN(C(=O)c1ccccc1Br)CC2 | -1
Cc1onc(-c2ccccc2)c1NC(=O)NCc1csc(-c2cccs2)n1 | 7
O=C(Cn1c(=O)cc(-c2nc(C3CC3)no2)c2ccccc21)NCc1ccc(F)cc1 | 10
COc1ccccc1-c1nc(Cn2nnc(C(=O)Nc3ccc(Cl)c(Cl)c3)c2C)c(C)o1 | 90
CC1N(C)C(=O)COC12CCN(C(=O)Cc1ccsc1)CC2 (centres undefined) | 5
COc1ccc(-c2cccc3c(C(N)=O)cccc23)cn1 | 14
Cc1occc1C(=O)N1CCn2cc(CNc3ccccn3)nc2C1 | -8
N#Cc1ccc(-c2ccc3c(c2)[C@H]2[C@H](CCN2C(=O)C2CCCCC2)[C@@H](CO)N3)cc1 | -63
Cc1cccc(-c2nnc(-c3nc(NCc4cccnc4)c4ccccc4n3)o2)c1 | 232
O=S(=O)(N1CCOCC1)N1CCN(Cc2cnn(C3CCCCC3)c2)CC1 | -1
CCOc1ccc(-c2nc3c(s2)CN(S(=O)(=O)c2ccccc2Cl)CC3)cc1 | -89*
O=C(Nc1ccc(F)c(Cl)c1)c1c(O)c2cccnc2n(-c2cccc(F)c2)c1=O | -102*
COc1ccc(C(=O)N2CCC3(CC2)Nc2ccc(C)c(C)c2-n2cccc23)cc1OC | 33

Assay outcomes: PubChem BioAssay, Broad Institute
